Experimental data: PubChem BioAssay (Tox21)
Where “and” joins values, the source holds several entries; their conditions need not be identical. Equal values may be shown once. Inconclusive results are not listed. Entries that show only a call come without a potency. Some compounds were tested as several samples or in several runs, with calls that do not always agree. Calls of active or inactive are those of the source. Unless noted, calls come from the whole dose curve; as a rule, active = well fitted curve in the direction sought with a large enough effect in the repeat runs; inconclusive = weak or mixed curves; inactive = no such curve, though single readings can be large; an effect the other way counts as inactive or inconclusive.

Experiments:
[1] = qHTS assay to identify small molecule antagonists of the estrogen receptor alpha (ER-alpha) signaling pathway using the BG1 cell line in the presence of 0.1 nM 17-beta-estradiol - cell viability counter screen (AID 1259241); note: nearly all actives have a fitted effect of over 40% in size; note: potency is the fitted concentration of half-maximal effect
Method in brief: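 Following 5 days in phenol red-free medium with charcoal-stripped serum, VM7Luc4E2 cells received test compounds alongside 0.1 nM 17beta-estradiol (final) at 37C for 22 hr. Live cells were then quantified via protease-substrate fluorescence.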

[2] = qHTS assay to identify small molecule antagonists of the androgen receptor (AR) signaling pathway using the MDA cell line in the presence of 0.5 nM R1881 - cell viability counter screen (AID 1259242); note: nearly all actives have a fitted effect of over 45% in size; note: potency is the fitted concentration of half-maximal effect
Method in brief: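 MDA-kb2 cells (MMTV-luciferase, AR/GR responsive) were treated with compounds plus 0.5 nM R1881 (final) for 16 hr at 37C, 0% CO2. Viability was then read in the same wells as live-cell protease fluorescence (CellTiter-Fluor, 30 min).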

[3] = molecular target: Androgen receptor (Homo sapiens) (UniProt P10275); test: qHTS assay to identify small molecule antagonists of the androgen receptor (AR) signaling pathway using the MDA cell line in the presence of 0.5 nM R1881 (AID 1259243); note: nearly all actives have a fitted effect of over 50% in size; note: potency is the fitted concentration of half-maximal effect
Androgen receptor (Homo sapiens), sequence (P10275 whole entry, looked up): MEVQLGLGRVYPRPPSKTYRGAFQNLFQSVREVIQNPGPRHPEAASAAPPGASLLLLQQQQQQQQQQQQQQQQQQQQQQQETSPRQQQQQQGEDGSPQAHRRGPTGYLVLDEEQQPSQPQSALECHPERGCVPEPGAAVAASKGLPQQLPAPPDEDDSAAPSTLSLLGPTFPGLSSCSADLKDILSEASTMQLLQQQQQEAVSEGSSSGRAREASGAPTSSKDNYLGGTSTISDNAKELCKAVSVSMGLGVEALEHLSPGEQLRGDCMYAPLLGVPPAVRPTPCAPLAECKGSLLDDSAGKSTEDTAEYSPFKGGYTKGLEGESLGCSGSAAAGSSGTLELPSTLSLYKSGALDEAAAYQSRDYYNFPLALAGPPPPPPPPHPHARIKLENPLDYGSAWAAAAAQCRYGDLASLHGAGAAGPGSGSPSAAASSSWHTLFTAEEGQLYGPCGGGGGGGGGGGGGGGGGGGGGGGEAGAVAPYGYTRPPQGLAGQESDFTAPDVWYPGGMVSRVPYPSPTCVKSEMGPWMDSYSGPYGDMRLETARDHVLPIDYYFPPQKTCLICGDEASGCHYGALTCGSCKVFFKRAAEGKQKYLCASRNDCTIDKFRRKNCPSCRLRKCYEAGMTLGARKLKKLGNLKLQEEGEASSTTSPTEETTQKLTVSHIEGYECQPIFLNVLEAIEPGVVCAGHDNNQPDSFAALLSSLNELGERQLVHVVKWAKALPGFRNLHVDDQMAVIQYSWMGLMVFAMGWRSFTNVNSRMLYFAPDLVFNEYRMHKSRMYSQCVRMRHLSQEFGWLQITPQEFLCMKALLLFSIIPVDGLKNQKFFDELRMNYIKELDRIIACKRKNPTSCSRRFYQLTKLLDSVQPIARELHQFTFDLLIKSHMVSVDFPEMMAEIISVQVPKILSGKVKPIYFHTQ
Method in brief: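 MDA-kb2 cells (MMTV-luciferase, responsive to AR and GR) at 3,000/well, rested 5 h at 37C, 0% CO2, then given compounds plus 0.5 nM R1881 (final) for 16 hr. Luciferase read with ONE-Glo after 30 min at room temperature.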

[4] = molecular target: Estrogen receptor (Homo sapiens) (UniProt P03372); test: qHTS assay to identify small molecule antagonists of the estrogen receptor alpha (ER-alpha) signaling pathway using the BG1 cell line in the presence of 0.1 nM 17-beta-estradiol (AID 1259244); note: nearly all actives have a fitted effect of over 50% in size; note: potency is the fitted concentration of half-maximal effect
Estrogen receptor (Homo sapiens), sequence (P03372 whole entry, looked up): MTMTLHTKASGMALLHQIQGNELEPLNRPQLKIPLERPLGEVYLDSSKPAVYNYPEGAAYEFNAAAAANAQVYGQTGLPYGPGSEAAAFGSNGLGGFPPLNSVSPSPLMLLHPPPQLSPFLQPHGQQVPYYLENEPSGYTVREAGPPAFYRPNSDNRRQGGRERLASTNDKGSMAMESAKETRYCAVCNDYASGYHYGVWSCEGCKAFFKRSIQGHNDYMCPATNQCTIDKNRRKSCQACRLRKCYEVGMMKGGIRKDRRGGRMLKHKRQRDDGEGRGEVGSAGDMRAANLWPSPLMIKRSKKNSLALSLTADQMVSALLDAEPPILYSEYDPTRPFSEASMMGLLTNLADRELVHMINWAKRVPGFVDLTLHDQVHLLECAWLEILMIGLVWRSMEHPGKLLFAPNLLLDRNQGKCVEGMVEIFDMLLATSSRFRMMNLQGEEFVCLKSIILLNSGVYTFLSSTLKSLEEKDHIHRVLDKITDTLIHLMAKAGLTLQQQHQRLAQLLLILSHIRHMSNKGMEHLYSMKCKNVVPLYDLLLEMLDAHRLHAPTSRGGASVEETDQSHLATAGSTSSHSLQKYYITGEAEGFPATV
Method in brief: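 VM7Luc4E2 cells (endogenous full-length ER-alpha, 4×ERE-luciferase), kept 5 days in phenol red-free, charcoal-stripped FBS medium; 4,000 cells/well. Compounds added with 0.1 nM (final) 17beta-estradiol, 22 hr at 37C; luminescence read with ONE-Glo after 30 min.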

[5] = qHTS assay to identify small molecule phospholipidosis (PLD) inducers (AID 1259344; active = well fitted curve in the direction sought with a large enough effect; an effect the other way counts as inactive or inconclusive)
Method in brief: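 HepG2 cells grown on collagen I take up LipidTOX Red while exposed to compound for 24 h; after fixation they are imaged at 20x and pit metrics are extracted.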

[6] = qHTS assay to identify small molecule HDAC inhibitors (AID 1259364); note: nearly all actives have a fitted effect of over 45% in size; note: potency is the fitted concentration of half-maximal effect
Method in brief: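 Wild-type HCT-116 cells, plated overnight at 37 C, exposed to compounds 2 hr at 37 C; luminogenic HDAC-Glo substrate then added 30 min at room temperature. Luminescence reports relative endogenous class I/II HDAC activity.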

[7] = qHTS assay to identify small molecule HDAC inhibitors - cell viability counter screen (AID 1259365); note: nearly all actives have a fitted effect of over 50% in size; note: potency is the fitted concentration of half-maximal effect
Method in brief: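 HCT-116 wild-type, overnight attachment; 2hr drug exposure, 37C; CellTiter-Glo luminescent ATP readout after 30min RT.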

[8] = qHTS assay to identify small molecule agonists of the sonic hedgehog signaling (Shh) pathway - cell viability counter screen (AID 1259366); note: nearly all actives have a fitted effect of over 50% in size; note: potency is the fitted concentration of half-maximal effect
Method in brief: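 Compounds in DMSO were pin-transferred onto 3T3 Gli1-Luc cells that had settled 4hr; plates then stood 24hr at 37C and 5% CO2. One hour before the end, CellTiter-Fluor was added and fluorescence recorded.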

[9] = qHTS assay to identify small molecule antagonists of the sonic hedgehog signaling (Shh) pathway - cell viability counter screen (AID 1259367); note: nearly all actives have a fitted effect of over 55% in size; note: potency is the fitted concentration of half-maximal effect
Method in brief: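 After a 4 hr settling period, 3T3 Gli1-Luc cells were treated with DMSO-dissolved chemicals and conditioned medium, kept 24 hr at 37C in 5% CO2, and assayed for viability by CellTiter-Fluor fluorescence following 1 hr reagent incubation.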

[10] = qHTS assay to identify small molecule agonists of the sonic hedgehog signaling (Shh) pathway (AID 1259368; calls by dose curve;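 note: NIH/3T3-derived 3T3Gli1-Luc cells carrying a stable Gli1-driven firefly luciferase reporter; series mostly up to about 92 µM; nearly all actives have a fitted effect of over 15% in size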)
Method in brief: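 NIH/3T3-derived 3T3Gli1-Luc cells with stably integrated Gli1-driven firefly luciferase, 2,000 cells/well, compounds added after 4 hr. Incubated 24 hr at 37C, 5% CO2; luminescence read after 30 min with luciferase reagent at room temperature.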

SMILES	Potency [1]	Potency [2]	Potency [3]	Potency [4]	outcome [5]	Potency [6]	Potency [7]	Potency [8]	Potency [9]	Potency [10]
O=C(O)c1nn(Cc2ccc(Cl)cc2Cl)c2ccccc12	inactive	inactive	inactive	inactive	inactive	inactive	inactive	inactive	inactive	inactive
CNC(=O)Oc1cccc2c1OC(C)(C)C2	inactive	inactive	inactive	inactive		inactive	inactive	inactive	inactive	inactive
N#Cc1nn(-c2c(Cl)cc(C(F)(F)F)cc2Cl)c(N)c1S(=O)C(F)(F)F (configuration not stated)	inactive	inactive	9.75 µM (active) and 15 µM (active)	6.9 µM (active) and 21.1 µM (active)	inactive	inactive	inactive	inactive	inactive	inactive
CCC/C=N/O	inactive	inactive		inactive		inactive	inactive	inactive	inactive	inactive
CSc1nc(NC(C)C)nc(NC(C)C)n1	inactive	inactive		inactive		inactive	inactive	inactive	inactive	inactive
Clc1cccc(C(Cl)(Cl)Cl)n1	inactive	inactive	inactive	inactive		inactive		inactive	inactive	inactive
O=[N+]([O-])/N=C1\NCCN1Cc1ccc(Cl)nc1	inactive	inactive	inactive	inactive	inactive	inactive	inactive	inactive	inactive	inactive
COc1ccc(O)c(C(C)(C)C)c1	inactive	inactive		inactive		inactive	inactive	inactive	inactive	inactive
CC[n+]1c(-c2ccccc2)c2cc(N)ccc2c2ccc(N)cc21	30.5 µM (active)	24.2 µM (active) and 13.3 µM (active)		27.2 µM (active) and 21.1 µM (active)	inactive	inactive		54.2 µM (active) and inactive	48.3 µM (active) and inactive	inactive
S=c1[nH]c2ccccc2[nH]1	inactive	inactive	inactive			inactive	inactive	inactive	inactive	inactive
CC(C)(O)C(=O)Nc1ccc([N+](=O)[O-])c(C(F)(F)F)c1	inactive	inactive		31.3 µM (active) and 35.5 µM (active)		inactive	inactive	inactive	inactive	inactive
CCCCCCCCCc1ccc(O)cc1	inactive	inactive		inactive		inactive	inactive	inactive	inactive	inactive
COP(=S)(OC)SCn1nnc2ccccc2c1=O	inactive	inactive	23.9 µM (active) and 17.2 µM (active)			inactive	inactive	inactive		inactive
CC(C)Nc1ccc(Nc2ccccc2)cc1	43.1 µM (active)	60.9 µM (active)		21.6 µM (active)	inactive		inactive	24.2 µM (active) and 24.3 µM (active)	21.6 µM (active) and 24.3 µM (active)	inactive
CCCCOC(=O)COC(=O)c1ccccc1C(=O)OCCCC	inactive	inactive		inactive		inactive	inactive	inactive	inactive	inactive
COC(=O)Nc1nc2ccccc2[nH]1	inactive	inactive	inactive			24.3 µM (active) and 27.3 µM (active)	inactive	inactive	inactive	inactive
CN(C)c1nc(=O)n(C2CCCCC2)c(=O)n1C	inactive	inactive		inactive		inactive	inactive	inactive	inactive	inactive
COP(=S)(OC)Oc1ccc(S(=O)(=O)N(C)C)cc1	inactive	inactive	inactive	inactive	inactive	inactive	inactive	inactive	inactive	inactive
C[N+](C)(C)CC(=O)[O-]	inactive	inactive		inactive	inactive	inactive	inactive	inactive	inactive	inactive
C=CC(=O)OCC(CC)(COC(=O)C=C)COC(=O)C=C	70.4 µM (active)	31.5 µM (active)	4.99 µM (active) and 13.7 µM (active)	22.3 µM (active) and inactive		inactive		11.2 µM (active) and 9.69 µM (active)	8.87 µM (active) and 9.69 µM (active)	inactive
CCOP(=S)(OCC)SCSC(C)(C)C	inactive	inactive		inactive		inactive	inactive	inactive	inactive	inactive
CCCCCCCC[N+](C)(CCCCCCCC)CCCCCCCC	24.3 µM (active) and 27.3 µM (active) and 48.6 µM (active)	17.2 µM (active) and 3.44 µM (active) and 15.4 µM (active)		1.22 µM (active) and 15.4 µM (active)		inactive	inactive and 61.1 µM (active)	48.5 µM (active) and 9.7 µM (active) and 19.3 µM (active)	61 µM (active) and 10.9 µM (active) and 24.3 µM (active)	inactive
Oc1ccc(Cl)cc1Cc1ccccc1	inactive	inactive	12.2 µM (active) and 4.38 µM (active)		inactive	inactive	inactive	55.1 µM (active) and inactive	inactive	inactive
C[N+](C)(C)CC(=O)O	inactive	inactive		inactive	inactive	inactive		inactive	inactive	inactive
C[C@]12CC[C@H]3[C@@H](CCC4=CC(=O)CC[C@@H]43)[C@@H]1CC[C@@H]2O	inactive	inactive		inactive	inactive	inactive	inactive	inactive	inactive	inactive

SMILES	Potency [1]	Potency [2]	Potency [3]	Potency [4]	outcome [5]	Potency [6]	Potency [7]	Potency [8]	Potency [9]	Potency [10]
O=NN(c1ccccc1)c1ccccc1	inactive	inactive		inactive		inactive	inactive	inactive	inactive	inactive
CC1=C(C(=O)Nc2ccccc2)SCCO1	inactive	inactive	inactive	inactive		24.7 µM (active) and 27.3 µM (active)		inactive	inactive	inactive
C[C@]12CCC(=O)C=C1CC[C@@H]1[C@@H]2CC[C@@]2(C)[C@H]1CC[C@]2(C)O	inactive	inactive		30.9 µM (active) and inactive	inactive	inactive	inactive	inactive	inactive	inactive
ClC(Cl)=C(Cl)C(Cl)=C(Cl)Cl	inactive	inactive		inactive		inactive	inactive	inactive	inactive	inactive
CCOP(=S)(OCC)OP(=S)(OCC)OCC	inactive	inactive	inactive			inactive		inactive	inactive	inactive
O=NN1CCOCC1	inactive	inactive		inactive		inactive	inactive	inactive	inactive	inactive
CCC(=O)Nc1ccc(Cl)c(Cl)c1	inactive	inactive	7 µM (active) and 13.7 µM (active)			inactive	inactive	inactive	inactive	inactive
CC(C)(C#N)N=NC(C)(C)C#N	inactive	inactive		inactive		inactive	inactive	inactive	inactive	inactive
O=C1CCCO1	inactive	inactive	inactive			inactive	inactive	inactive	inactive	inactive
CNC(=O)CSP(=S)(OC)OC	inactive	inactive		inactive		inactive	inactive	inactive	28.1 µM (active) and inactive	inactive
CC(C)(c1ccc(OCC2CO2)cc1)c1ccc(OCC2CO2)cc1 (configuration not stated)	inactive	inactive	inactive	inactive		inactive	inactive	inactive	inactive	inactive
CCCCC(C#N)(Cn1cncn1)c1ccc(Cl)cc1 (configuration not stated)	inactive	inactive		inactive		inactive	inactive	inactive	inactive	inactive
COP(=S)(OC)Oc1ccc(Sc2ccc(OP(=S)(OC)OC)cc2)cc1		inactive	61.1 µM (active) and inactive	61.1 µM (active) and inactive	inactive	inactive		inactive	inactive	inactive
CCC[CH2][Sn]([Cl])([Cl])[CH2]CCC	1.74 µM (active) and 2.43 µM (active)	874 nM (active) and 611 nM (active)		1.23 µM (active) and inactive		inactive		276 nM (active) and 433 nM (active)	552 nM (active) and 770 nM (active)	inactive
CCC[CH2][Sn]([Cl])([CH2]CCC)[CH2]CCC	7.71 µM (active) and 6.11 µM (active)	1.09 µM (active) and 686 nM (active)		487 nM (active) and 433 nM (active)		inactive		217 nM (active) and 386 nM (active)	487 nM (active) and 770 nM (active)	inactive
N#CCCCCC#N	inactive	inactive				inactive	inactive	inactive	inactive	inactive
OC(c1ccc(Cl)cc1)(c1cncnc1)c1ccccc1Cl (configuration not stated)	inactive	27.8 µM (active) and inactive				inactive	inactive	inactive	inactive	inactive
ClCC(Cl)CCl	inactive	inactive				inactive	inactive	inactive	inactive	inactive
N#Cc1cccnc1	inactive	inactive		inactive		inactive		inactive	inactive	inactive
CCCCCCCCCCCCCl	inactive	inactive		inactive		inactive	inactive	inactive	inactive	inactive
N#CC(c1ccccc1)c1ccccc1	inactive	inactive				inactive		inactive	inactive	inactive
CCNCC	inactive	inactive				inactive	inactive	inactive	inactive	inactive
Brc1ccc(Br)cc1	inactive	inactive				inactive		inactive	inactive	inactive
O=[N+]([O-])c1ccc(Cl)c([N+](=O)[O-])c1		24.7 µM (active) and 21.7 µM (active)	12.4 µM (active)	31.1 µM (active) and 43.3 µM (active)		inactive		5.53 µM (active) and 13.7 µM (active)	3.92 µM (active) and 10.9 µM (active)	inactive
